# In PMC8384837, “Expanding the binding specificity for RNA recognition by a PUF domain”:
# Tests used:
# Assay in all cases: yeast three-hybrid, YBZ-1, SC-Leu-His + 0.5 mM 3-AT, 4 days
# Details in all cases: tags: N-Gal4 AD-HA kept; label: inside an RPR1-promoter hybrid RNA with tandem MS2 sites; ssRNA
# PUM1 PUF domain R5-RHA = PUM1 PUF domain R5-RHA (Homo sapiens, UniProt Q14671 828-1176, C1007R;R1008H;Q1011A)
# How it was run: (§1)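 Pumilio-1 PUF domain libraries, randomized at the three base-contacting residues of each repeat, were co-expressed with matching RNA elements from a centromeric plasmid in strain YBZ-1, which carries a LexA–MS2 coat fusion and a HIS3 reporter. Transformants grew for four days on SC-Leu (input) or on SC-Leu-His + 0.5 mM 3-AT (selection), and the repeat regions were PCR-amplified and Illumina-sequenced. The interaction score is the log change in variant frequency from input to selection. That logarithm is base 2, with a pseudocount of 1 where a variant was absent.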
# PUM1 PUF domain R4-CRG = PUM1 PUF domain R4-CRG (Homo sapiens, UniProt Q14671 828-1176, N971C;H972R;Q975G)
# PUM1 PUF domain R4-CRG, sequence (Q14671 828-1176 N971C/H972R/Q975G): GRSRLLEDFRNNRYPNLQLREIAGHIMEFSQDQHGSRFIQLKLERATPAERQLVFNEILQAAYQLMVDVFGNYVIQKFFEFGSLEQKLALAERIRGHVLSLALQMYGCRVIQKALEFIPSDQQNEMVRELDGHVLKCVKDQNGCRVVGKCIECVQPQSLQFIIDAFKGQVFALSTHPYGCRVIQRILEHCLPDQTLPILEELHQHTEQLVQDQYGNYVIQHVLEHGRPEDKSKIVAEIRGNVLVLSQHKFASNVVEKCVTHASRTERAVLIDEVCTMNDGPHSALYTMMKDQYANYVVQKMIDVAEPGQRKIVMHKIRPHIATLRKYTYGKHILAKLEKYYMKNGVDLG
# How it was run: as §1
# PUM1 PUF domain R4-DWS = PUM1 PUF domain R4-DWS (Homo sapiens, UniProt Q14671 828-1176, N971D;H972W;Q975S)
# PUM1 PUF domain R4-DWS, sequence (Q14671 828-1176 N971D/H972W/Q975S): as the sequence (Q14671 828-1176 N971C/H972R/Q975G) above, with C144D, R145W, G148S counted along it
# How it was run: as §1
# PUM1 PUF domain R5-LYS = PUM1 PUF domain R5-LYS (Homo sapiens, UniProt Q14671 828-1176, C1007L;R1008Y;Q1011S)
# PUM1 PUF domain R5-LYS, sequence (Q14671 828-1176 C1007L/R1008Y/Q1011S): as the sequence (Q14671 828-1176 N971C/H972R/Q975G) above, with C144N, R145H, G148Q, C180L, R181Y, Q184S counted along it
# How it was run: as §1
# PUM1 PUF domain R4-VGY = PUM1 PUF domain R4-VGY (Homo sapiens, UniProt Q14671 828-1176, N971V;H972G;Q975Y)
# PUM1 PUF domain R4-VGY, sequence (Q14671 828-1176 N971V/H972G/Q975Y): as the sequence (Q14671 828-1176 N971C/H972R/Q975G) above, with C144V, R145G, G148Y counted along it
# How it was run: as §1
# PUM1 PUF domain R1-KYQ = PUM1 PUF domain R1-KYQ (Homo sapiens, UniProt Q14671 828-1176, S863K;R864Y)
# PUM1 PUF domain R1-KYQ, sequence (Q14671 828-1176 S863K/R864Y): as the sequence (Q14671 828-1176 N971C/H972R/Q975G) above, with S36K, R37Y, C144N, R145H, G148Q counted along it
# How it was run: as §1
# PUM1 PUF domain R4-DHQ = PUM1 PUF domain R4-DHQ (Homo sapiens, UniProt Q14671 828-1176, N971D)
# PUM1 PUF domain R4-DHQ, sequence (Q14671 828-1176 N971D): as the sequence (Q14671 828-1176 N971C/H972R/Q975G) above, with C144D, R145H, G148Q counted along it
# How it was run: as §1
# PUM1 PUF domain R4-HNL = PUM1 PUF domain R4-HNL (Homo sapiens, UniProt Q14671 828-1176, N971H;H972N;Q975L)
# PUM1 PUF domain R4-HNL, sequence (Q14671 828-1176 N971H/H972N/Q975L): as the sequence (Q14671 828-1176 N971C/H972R/Q975G) above, with C144H, R145N, G148L counted along it
# How it was run: as §1
# PUM1 PUF domain R5-GVQ = PUM1 PUF domain R5-GVQ (Homo sapiens, UniProt Q14671 828-1176, C1007G;R1008V)
# PUM1 PUF domain R5-GVQ, sequence (Q14671 828-1176 C1007G/R1008V): as the sequence (Q14671 828-1176 N971C/H972R/Q975G) above, with C144N, R145H, G148Q, C180G, R181V counted along it
# How it was run: as §1
# PUM1 PUF domain R5-ESE = PUM1 PUF domain R5-ESE (Homo sapiens, UniProt Q14671 828-1176, C1007E;R1008S;Q1011E)
# PUM1 PUF domain R5-ESE, sequence (Q14671 828-1176 C1007E/R1008S/Q1011E): as the sequence (Q14671 828-1176 N971C/H972R/Q975G) above, with C144N, R145H, G148Q, C180E, R181S, Q184E counted along it
# How it was run: as §1
# PUM1 PUF domain R5-RHA, sequence (Q14671 828-1176 C1007R/R1008H/Q1011A): as the sequence (Q14671 828-1176 N971C/H972R/Q975G) above, with C144N, R145H, G148Q, C180R, R181H, Q184A counted along it
sequence,measurement,setting,value
GGCUAGAACUAGUGGAUCCCCCGGCGCCCGGCGGCUCGAGCCCGGGUAAGUGUAAAUAGUCUGCAUGCCGCCGGGCGCCAUGCCUGCAGGUCGACUCUAGAAAACAUG,binding signal,PUM1 PUF domain R5-RHA,2.93 log2 enrichment (interaction score)
same,binding signal,PUM1 PUF domain R4-CRG,4.02 log2 enrichment (interaction score)
same,binding signal,PUM1 PUF domain R4-DWS,2.39 log2 enrichment (interaction score)
same,binding signal,PUM1 PUF domain R5-LYS,3.11 log2 enrichment (interaction score)
same,binding signal,PUM1 PUF domain R4-VGY,2.38 log2 enrichment (interaction score)
GGCUAGAACUAGUGGAUCCCCCGGCGCCCGGCGGCUCGAGCCCGGGUAAGUGUAAAUCGUCUGCAUGCCGCCGGGCGCCAUGCCUGCAGGUCGACUCUAGAAAACAUG,binding signal,PUM1 PUF domain R1-KYQ,4.96 log2 enrichment (interaction score)
GGCUAGAACUAGUGGAUCCCCCGGCGCCCGGCGGCUCGAGCCCGGGUAAGUGUACAUAGUCUGCAUGCCGCCGGGCGCCAUGCCUGCAGGUCGACUCUAGAAAACAUG,binding signal,PUM1 PUF domain R4-DHQ,2.4 log2 enrichment (interaction score)
same,binding signal,PUM1 PUF domain R4-HNL,2.04 log2 enrichment (interaction score)
same,binding signal,PUM1 PUF domain R4-DWS,2.51 log2 enrichment (interaction score)
GGCUAGAACUAGUGGAUCCCCCGGCGCCCGGCGGCUCGAGCCCGGGUAAGUGUCAAUAGUCUGCAUGCCGCCGGGCGCCAUGCCUGCAGGUCGACUCUAGAAAACAUG,binding signal,PUM1 PUF domain R5-RHA,5.53 log2 enrichment (interaction score)
GGCUAGAACUAGUGGAUCCCCCGGCGCCCGGCGGCUCGAGCCCGGGUAAGUGUGAAUAGUCUGCAUGCCGCCGGGCGCCAUGCCUGCAGGUCGACUCUAGAAAACAUG,binding signal,PUM1 PUF domain R5-GVQ,2.24 log2 enrichment (interaction score)
same,binding signal,PUM1 PUF domain R5-ESE,2.77 log2 enrichment (interaction score)
GGCUAGAACUAGUGGAUCCCCCGGCGCCCGGCGGCUCGAGCCCGGGUAAGUGUAUAUAGUCUGCAUGCCGCCGGGCGCCAUGCCUGCAGGUCGACUCUAGAAAACAUG,binding signal,PUM1 PUF domain R4-DHQ,5.32 log2 enrichment (interaction score)
same,binding signal,PUM1 PUF domain R4-CRG,1.29 log2 enrichment (interaction score)
same,binding signal,PUM1 PUF domain R4-HNL,3.45 log2 enrichment (interaction score)
same,binding signal,PUM1 PUF domain R4-DWS,5.96 log2 enrichment (interaction score)
GGCUAGAACUAGUGGAUCCCCCGGCGCCCGGCGGCUCGAGCCCGGGUAAGUGUUAAUAGUCUGCAUGCCGCCGGGCGCCAUGCCUGCAGGUCGACUCUAGAAAACAUG,binding signal,PUM1 PUF domain R5-RHA,5.76 log2 enrichment (interaction score)
same,binding signal,PUM1 PUF domain R5-LYS,3.82 log2 enrichment (interaction score)
same,binding signal,PUM1 PUF domain R5-GVQ,2.71 log2 enrichment (interaction score)
